Data: PubChem BioAssay (Tox21)
Several values for one entry are separate records, joined by “and”; a condition that tells them apart may be missing. Equal values may be shown once. Results filed as inconclusive are left out. A call without a number means that no potency is given here. Some compounds were tested as several samples or in several runs, with calls that do not always agree. Activity calls are given as the source filed them. Unless noted, calls follow the shape of the dose curve; as a rule, active = well fitted curve in the direction sought with a large enough effect in the repeat runs; inconclusive = weak or mixed curves; inactive = no such curve, though single readings can be large; an effect the other way counts as inactive or inconclusive.

How the values were obtained:
[1] = qHTS assay to identify small molecule antagonists of the glucocorticoid receptor (GR) signaling pathway - cell viability counter screen (AID 720693); also: nearly all actives have a fitted effect of over 55% in size
[2] = qHTS assay for identifying genotoxic compounds that show differential cytotoxicity against isogenic chicken DT40 cell lines with known DNA damage response pathways - wild type cell line (AID 743012); also: nearly all actives have a fitted effect of over 60% in size; also: potency is read from the fitted curve at half-maximal effect
Outline: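 Wild type DT40, 300 cells/well, ~0.5 h settle at 37 C/5% CO2; compounds in DMSO added by pintool; 40 h at 37 C/5% CO2; CellTiter-Glo, 30 min RT; luminescence.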

[3] = qHTS assay for identifying genotoxic compounds that show differential cytotoxicity against isogenic chicken DT40 cell lines with known DNA damage response pathways - Rev3 mutant cell line (AID 743014); also: nearly all actives have a fitted effect of over 55% in size; also: potency is read from the fitted curve at half-maximal effect
[4] = qHTS assay for identifying genotoxic compounds that show differential cytotoxicity against isogenic chicken DT40 cell lines with known DNA damage response pathways - Rad54/Ku70 mutant cell line (AID 743015); also: nearly all actives have a fitted effect of over 60% in size; also: potency is read from the fitted curve at half-maximal effect
[5] = biological target: Androgen receptor (Homo sapiens) (UniProt P10275); experiment: qHTS assay to identify small molecule antagonists of the androgen receptor (AR) signaling pathway (AID 743035; active = well fitted inhibition curve with a large enough effect in the signal ratio in the repeat runs, not every such curve was filed as active; the % refers to the signal ratio)
Outline: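 Fluorescence from a beta-lactamase FRET substrate (LiveBLAzer B/G, 2 h, room temperature) measured inhibition of R1881-stimulated signaling in GeneBLAzer AR-UAS-bla HEK293 cells exposed to compound for 16 h at 37C.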

[6] = biological target: Androgen receptor (Homo sapiens) (UniProt P10275); experiment: qHTS assay to identify small molecule agonists of the androgen receptor (AR) signaling pathway (AID 743036; active = well fitted activation curve with a large enough effect in the signal ratio in the repeat runs, with a control signal flat, not every such curve was filed as active; the % refers to the signal ratio)
Outline: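 Quantitative HTS of the Tox21 10K library in HEK293 cells bearing a stably integrated UAS-controlled beta-lactamase reporter. Compound exposure lasted 16 h at 37C. Reporter activity was detected by FRET substrate fluorescence after 2 h at room temperature.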

[7] = biological target: Androgen receptor (Homo sapiens) (UniProt P10275); experiment: qHTS assay to identify small molecule agonists of the androgen receptor (AR) signaling pathway using the MDA cell line (AID 743040; also: nearly all actives have a fitted effect of over 20% in size)
Outline: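 Cells plated, 5 h at 37C/0% CO2; compound or DMSO pinned; 16 h at 37C; ONE-Glo added; luminescence measured after 30 min at room temperature. Reporter line: MDA-kb2 with MMTV-luciferase responsive to AR and GR.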

[8] = qHTS assay to identify small molecule antagonists of the androgen receptor (AR) signaling pathway using the MDA cell line - cell viability counter screen (AID 743041; also: nearly all actives have a fitted effect of over 45% in size)
Outline: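 Cells were plated at 3,000 per well and left 5 h. Compounds in DMSO were then pinned in, followed by R1881. After 16 h at 37C, CellTiter-Fluor fluorescence gave viability.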

[9] = biological target: Androgen receptor (Homo sapiens) (UniProt P10275); experiment: qHTS assay to identify small molecule antagonists of the androgen receptor (AR) signaling pathway using the MDA cell line (AID 743042; also: nearly all actives have a fitted effect of over 55% in size)
Outline: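 Antagonist mode: compounds plus R1881 agonist added to MDA-kb2 AR-luc cells, incubated 16 h at 37C. Luciferase reporter luminescence quantified, with multiplexed CellTiter-Fluor readout for cell viability.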

[10] = qHTS assay to identify small molecule antagonists of the thyroid receptor (TR) signaling pathway - cell viability counter screen (AID 743064); also: nearly all actives have a fitted effect of over 50% in size; also: potency is read from the fitted curve at half-maximal effect
Outline: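 Rat GH3 pituitary tumor cells stably expressing two TR response elements driving luciferase were plated, rested 4 h, then dosed with library compounds and T3 (1 nM final). After 23.5 h at 37 °C, CellTiter-Fluor was added for 30 min and fluorescence recorded.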

[11] = qHTS assay to identify small molecule antagonists of the thyroid receptor (TR) signaling pathway (AID 743065); also: nearly all actives have a fitted effect of over 55% in size; also: potency is read from the fitted curve at half-maximal effect
Outline: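 Antagonism measured as loss of luciferase signal in GH3 cells stably carrying a TRE-luciferase reporter, co-treated with compound and T3 (1 nM final) for 23.5 h at 37 C. Viability was read in the same well by CellTiter-Fluor.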

[12] = system: thyroid hormone receptor (rat, GH3 cells); experiment: qHTS assay to identify small molecule agonists of the thyroid receptor (TR) signaling pathway (AID 743066; calls by dose curve)
[13] = qHTS assay to identify small molecule antagonists of the estrogen receptor alpha (ER-alpha) signaling pathway - cell viability counter screen (AID 743074; calls by dose curve;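 also: HEK293 cells carrying ER-alpha-UAS-bla reporter stimulated with 17beta-estradiol; nearly all actives have a fitted effect of over 45% in size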)
[14] = qHTS assay to identify small molecule antagonists of the estrogen receptor alpha (ER-alpha) signaling pathway using the BG1 cell line - cell viability counter screen (AID 743081);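 also: compound given together with 17beta-estradiol as the ER stimulus; series mostly up to about 70 µM; nearly all actives have a fitted effect of over 45% in size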
Aromatase (Homo sapiens) = Aromatase (Homo sapiens) (UniProt P11511); experiment: qHTS assay to identify aromatase inhibitors (AID 743083)
[15] = qHTS assay to identify small molecule antagonists of the androgen receptor (AR) signaling pathway - cell viability counter screen (AID 743033; also: nearly all actives have a fitted effect of over 45% in size)
[16] = biological target: Estrogen receptor (Homo sapiens) (UniProt P03372); experiment: qHTS assay to identify small molecule antagonists of the estrogen receptor alpha (ER-alpha) signaling pathway (AID 743069; active = well fitted curve in the direction sought with a large enough effect in the signal ratio in the repeat runs, not every such curve was filed as active; the % refers to the signal ratio)
Outline: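 ER-alpha-UAS-bla GripTite HEK293 line; 2% charcoal-stripped FBS overnight; plated, 4 hr 37C/5% CO2; cpd in DMSO + 17beta-estradiol, 18 hr 37C; LiveBLAzer B/G FRET substrate 2 hr RT; fluorescence intensity.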

[17] = biological target: Estrogen receptor (Homo sapiens) (UniProt P03372); experiment: qHTS assay to identify small molecule agonists of the estrogen receptor alpha (ER-alpha) signaling pathway (AID 743075; calls by dose curve;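 also: HEK293 GripTite cells with ER-alpha and UAS-driven beta-lactamase reporter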)
[18] = biological target: Estrogen receptor (Homo sapiens) (UniProt P03372); experiment: qHTS assay to identify small molecule agonists of the estrogen receptor alpha (ER-alpha) signaling pathway using the BG1 cell line (AID 743079); also: nearly all actives have a fitted effect of over 20% in size
[19] = qHTS assay to identify small molecule antagonists of the estrogen receptor alpha (ER-alpha) signaling pathway using the BG1 cell line (AID 743080; calls by dose curve; also: series mostly up to about 70 µM; nearly all actives have a fitted effect of over 25% in size)
Outline: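 Antagonist mode: compounds in DMSO were pinned onto BG1-Luc-4E2 cells alongside 17beta-estradiol agonist, incubated 21.5 h, and ERE-driven luciferase measured with ONE-Glo. Cytotoxicity was multiplexed using CellTiter-Fluor fluorescence.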

Chain of Androgen receptor (Homo sapiens) (P10275 whole entry, looked up): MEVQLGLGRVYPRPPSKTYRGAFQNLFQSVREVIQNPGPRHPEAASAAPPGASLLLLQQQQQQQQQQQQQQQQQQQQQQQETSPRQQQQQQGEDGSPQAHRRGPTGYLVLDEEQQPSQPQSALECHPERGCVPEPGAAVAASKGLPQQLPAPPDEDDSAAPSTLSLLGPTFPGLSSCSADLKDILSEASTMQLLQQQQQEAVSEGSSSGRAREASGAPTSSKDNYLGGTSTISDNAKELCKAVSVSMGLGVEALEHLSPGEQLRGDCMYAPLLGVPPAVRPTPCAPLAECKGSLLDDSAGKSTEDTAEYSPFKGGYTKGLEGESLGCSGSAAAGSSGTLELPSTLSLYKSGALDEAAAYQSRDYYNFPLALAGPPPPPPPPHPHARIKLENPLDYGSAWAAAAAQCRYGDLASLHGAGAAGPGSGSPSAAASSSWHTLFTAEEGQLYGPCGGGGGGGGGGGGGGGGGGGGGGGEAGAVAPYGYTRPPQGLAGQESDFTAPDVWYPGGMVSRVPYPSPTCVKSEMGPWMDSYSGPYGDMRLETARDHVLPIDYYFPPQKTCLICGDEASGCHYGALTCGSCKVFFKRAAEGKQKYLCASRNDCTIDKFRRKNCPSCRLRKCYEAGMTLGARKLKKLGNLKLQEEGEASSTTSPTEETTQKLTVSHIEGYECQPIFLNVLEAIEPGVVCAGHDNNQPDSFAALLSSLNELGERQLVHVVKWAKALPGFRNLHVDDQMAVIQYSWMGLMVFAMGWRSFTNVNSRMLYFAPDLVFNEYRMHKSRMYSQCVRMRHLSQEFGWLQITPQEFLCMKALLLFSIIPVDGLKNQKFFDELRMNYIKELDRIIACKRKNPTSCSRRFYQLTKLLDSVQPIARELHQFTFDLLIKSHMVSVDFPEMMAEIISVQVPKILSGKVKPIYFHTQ
Chain of Estrogen receptor (Homo sapiens) (P03372 whole entry, looked up): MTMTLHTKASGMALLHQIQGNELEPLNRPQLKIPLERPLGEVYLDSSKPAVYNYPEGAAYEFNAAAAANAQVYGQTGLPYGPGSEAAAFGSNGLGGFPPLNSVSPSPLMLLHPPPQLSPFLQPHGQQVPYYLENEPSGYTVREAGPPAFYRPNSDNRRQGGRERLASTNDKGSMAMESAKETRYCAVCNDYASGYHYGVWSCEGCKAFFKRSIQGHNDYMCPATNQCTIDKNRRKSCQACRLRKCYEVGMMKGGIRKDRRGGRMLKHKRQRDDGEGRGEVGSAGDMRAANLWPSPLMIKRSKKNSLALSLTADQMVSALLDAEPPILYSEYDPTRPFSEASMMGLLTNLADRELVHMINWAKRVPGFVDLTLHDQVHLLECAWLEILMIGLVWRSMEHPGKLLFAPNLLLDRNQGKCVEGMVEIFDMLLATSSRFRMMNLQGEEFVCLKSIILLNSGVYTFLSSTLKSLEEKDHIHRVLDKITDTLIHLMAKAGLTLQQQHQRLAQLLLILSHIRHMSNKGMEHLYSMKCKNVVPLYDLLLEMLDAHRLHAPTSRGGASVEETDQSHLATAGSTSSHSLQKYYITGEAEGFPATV
Chain of Aromatase (Homo sapiens) (P11511 whole entry, looked up): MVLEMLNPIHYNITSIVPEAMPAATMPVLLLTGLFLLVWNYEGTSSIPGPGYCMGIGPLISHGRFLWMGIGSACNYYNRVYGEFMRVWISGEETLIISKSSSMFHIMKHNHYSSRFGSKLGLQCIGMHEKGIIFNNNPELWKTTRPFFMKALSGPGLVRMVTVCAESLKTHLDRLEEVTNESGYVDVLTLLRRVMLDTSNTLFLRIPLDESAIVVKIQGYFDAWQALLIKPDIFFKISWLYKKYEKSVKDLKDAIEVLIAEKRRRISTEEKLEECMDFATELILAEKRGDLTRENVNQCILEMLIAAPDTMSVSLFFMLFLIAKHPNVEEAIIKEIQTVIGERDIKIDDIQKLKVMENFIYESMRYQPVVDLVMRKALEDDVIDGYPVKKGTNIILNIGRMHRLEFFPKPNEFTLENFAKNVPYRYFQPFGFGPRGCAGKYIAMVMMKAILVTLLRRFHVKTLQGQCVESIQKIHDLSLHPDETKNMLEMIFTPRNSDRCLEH

SMILES	outcome [1]	Potency [2]	Potency [3]	Potency [4]	outcome [5]	outcome [6]	Potency [7]	Potency [8]	Potency [9]	Potency [10]	Potency [11]	outcome [12]	outcome [13]	Potency [14]	Potency (Aromatase (Homo sapiens))	Potency [15]	outcome [16]	Potency [17]	Potency [18]	outcome [19]
CO[C@]12C[C@@H](COC(=O)c3cncc(Br)c3)CN(C)[C@@H]1Cc1cn(C)c3cccc2c13	inactive	5.96 µM (active)	10.6 µM (active)	11.9 µM (active)	inactive	inactive	inactive	inactive	inactive	21.1 µM (active)	21.1 µM (active)	inactive	inactive	inactive	inactive	–	–	–	–	–
C/C=C(\C)C#N	inactive	inactive	inactive	inactive	–	–	–	inactive	–	–	inactive	inactive	inactive	inactive	inactive	inactive	inactive	inactive	inactive	inactive
CCn1nc(C(=O)O)c(=O)c2cc3c(cc21)OCO3	inactive	inactive	inactive	inactive	inactive	inactive	inactive	inactive	inactive	–	–	–	inactive	inactive	inactive	–	inactive	inactive	inactive	inactive
C=COCC1CCC(CO)CC1 (stereo unspecified)	inactive	inactive	inactive	inactive	–	–	–	inactive	–	–	inactive	inactive	–	inactive	inactive	inactive	–	inactive	inactive	–
CN1CC(=O)NC1=N	inactive	inactive	–	inactive	inactive	–	inactive	inactive	inactive	inactive	inactive	inactive	inactive	inactive	inactive	inactive	–	–	–	–
CCC=O	inactive	inactive	inactive	inactive	–	–	–	inactive	–	–	inactive	inactive	inactive	inactive	inactive	inactive	inactive	–	–	inactive
COCCc1ccc(OCC(O)CNC(C)C)cc1 (stereo unspecified)	inactive	inactive and 21.1 µM (active)	inactive	inactive	–	–	–	inactive	–	–	–	–	inactive	inactive	inactive	inactive	–	–	–	–
O=C(O)CCCl	inactive	inactive	inactive	–	–	–	–	–	–	inactive	inactive	inactive	inactive	inactive	inactive	inactive	inactive	inactive	inactive	–
N[C@H](C(=O)O)c1ccc(O)cc1	inactive	inactive	inactive	inactive	–	–	–	inactive	–	inactive	–	–	inactive	inactive	inactive	inactive	inactive	inactive	inactive	inactive
C[C@H](NC(CCc1ccccc1)C(=O)O)C(=O)N1CCC[C@H]1C(=O)O (stereo partly specified)	inactive	inactive	inactive	inactive	–	–	–	inactive	–	–	inactive	inactive	–	inactive	inactive	inactive	inactive	inactive	inactive	inactive
c1ccc(CC2=NCCN2)cc1	inactive	inactive	inactive	inactive	–	–	–	inactive	–	inactive	inactive	inactive	inactive	inactive	inactive	–	inactive	inactive	inactive	inactive
Nc1c2c(nc3ccccc13)CCCC2O (stereo unspecified)	inactive	inactive	inactive	inactive	–	–	–	inactive	–	–	–	–	inactive	inactive	–	inactive	inactive	inactive	inactive	–
CCN(CC)CCOCCOC(=O)C1(c2ccccc2)CCCC1	inactive	5.96 µM (active)	2.11 µM (active)	5.96 µM (active)	–	–	–	inactive	–	–	–	–	–	inactive	inactive	inactive	–	inactive	inactive	–
Oc1ccc(C2CNCCc3c2cc(O)c(O)c3Cl)cc1 (stereo unspecified)	inactive	inactive	inactive	inactive	–	–	–	inactive	–	–	–	–	inactive	inactive	inactive	inactive	–	–	–	–
CN(C(=O)c1c(O)c2ccccc2n(C)c1=O)c1ccccc1	inactive	inactive	inactive	inactive	–	–	–	inactive	–	inactive	inactive	inactive	inactive	inactive	inactive	–	–	–	–	–
Cc1cccc(C)c1NC(=O)C(C)N (stereo unspecified)	inactive	inactive	inactive	inactive	–	–	–	inactive	–	–	–	–	inactive	inactive	inactive	inactive	inactive	inactive	inactive	inactive
Cc1cc2c(cc1S(N)(=O)=O)S(=O)(=O)CCC2	inactive	inactive	inactive	inactive	–	–	–	inactive	–	inactive	inactive	inactive	inactive	inactive	inactive	–	inactive	inactive	inactive	inactive
N#Cc1ccc(C2CCCc3cncn32)cc1 (stereo unspecified)	inactive	inactive	inactive	inactive	–	–	–	inactive	–	inactive	–	–	–	inactive	–	inactive	–	inactive	inactive	inactive
CCCCCSCCCCC	inactive	–	61.1 µM (active)	–	–	–	–	inactive	–	inactive	inactive	inactive	inactive	inactive	inactive	inactive	inactive	inactive	inactive	inactive
CCOC(=O)c1c(C)n(C)c2ccc(O)cc12	inactive	–	–	inactive	–	–	inactive	inactive	inactive	inactive	inactive	inactive	inactive	inactive	inactive	inactive	–	–	–	–
